Assay results as given in PubChem BioAssay (Tox21).
A number with no mark means an inactive call. Records with an inconclusive call do not appear. A call without a number means that no potency is given here. Activity calls are given as the source filed them. Unless noted, calls follow the shape of the dose curve; as a rule, active = well fitted curve in the direction sought with a large enough effect in the repeat runs; inconclusive = weak or mixed curves; inactive = no such curve, though single readings can be large; an effect the other way counts as inactive or inconclusive.

Assays:
[1] = qHTS assay to identify small molecule antagonists of the estrogen receptor alpha (ER-alpha) signaling pathway using the BG1 cell line in the presence of 0.1 nM 17-beta-estradiol - cell viability counter screen (AID 1259241); also: nearly all actives have a fitted effect of over 40% in size; also: potency is read from the fitted curve at half-maximal effect
Procedure, shortened: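 CellTiter-Fluor read (30 min, 37C) on ER-alpha/ERE-luc VM7Luc4E2 cells; 22 hr compound treatment; agonist 0.1 nM E2 final; same-well multiplex.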

[2] = qHTS assay to identify small molecule antagonists of the androgen receptor (AR) signaling pathway using the MDA cell line in the presence of 0.5 nM R1881 - cell viability counter screen (AID 1259242); also: nearly all actives have a fitted effect of over 45% in size; also: potency is read from the fitted curve at half-maximal effect
Procedure, shortened: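 Cytotoxicity toward MDA-kb2 cells is measured by CellTiter-Fluor live-cell protease fluorescence after 16 hr compound exposure at 37C in the presence of 0.5 nM R1881 stimulator.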

[3] = qHTS assay to identify small molecule phospholipidosis (PLD) inducers (AID 1259344; active = well fitted curve in the direction sought with a large enough effect; an effect the other way counts as inactive or inconclusive)
Procedure, shortened: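 Fluorescent phospholipid staining (LipidTOX Red) measured by automated microscopy in fixed HepG2 cells after 24 h treatment; nuclei counterstained with Hoechst 33342; amiodarone as reference inducer.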

[4] = qHTS assay to identify small molecule HDAC inhibitors - cell viability counter screen (AID 1259365); also: series mostly up to about 92 µM; nearly all actives have a fitted effect of over 50% in size
Procedure, shortened: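 To flag cytotoxic hits, 1,500 wild-type HCT-116 cells per well, plated the day before, receive test compounds for 2hr at 37 C before CellTiter-Glo reagent and a luminescence read.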

[5] = qHTS assay to identify small molecule agonists of the sonic hedgehog signaling (Shh) pathway - cell viability counter screen (AID 1259366); also: nearly all actives have a fitted effect of over 50% in size; also: potency is read from the fitted curve at half-maximal effect
Procedure, shortened: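 Fluorescence from CellTiter-Fluor reports live cells in this counter screen. NIH/3T3-derived Gli1-Luc reporter cells receive test compounds for 24hr at 37C; reagent goes in at 23hr.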

[6] = qHTS assay to identify small molecule antagonists of the sonic hedgehog signaling (Shh) pathway - cell viability counter screen (AID 1259367); also: nearly all actives have a fitted effect of over 55% in size; also: potency is read from the fitted curve at half-maximal effect
Procedure, shortened: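 Using CellTiter-Fluor, viability of Gli1-Luc reporter 3T3 cells is read by fluorescence in the wells used for the Shh luciferase assay. Treatment lasts 23 hr with conditioned medium, then reagent 1 hr at 37C.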

[7] = qHTS assay to identify small molecule agonists of the sonic hedgehog signaling (Shh) pathway (AID 1259368; calls by dose curve;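 also: NIH/3T3-derived 3T3Gli1-Luc cells carrying a stable Gli1-driven firefly luciferase reporter; series mostly up to about 92 µM; nearly all actives have a fitted effect of over 15% in size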)
Procedure, shortened: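 Steps: seed 3T3 Gli1-Luc cells, incubate 4 hr at 37 C, pin-transfer compounds in DMSO alongside a positive control, incubate 24 hr, add luciferase detection reagent, wait 30 min at room temperature, read luminescence.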

[8] = qHTS assay to identify small molecule antagonists of the sonic hedgehog signaling (Shh) pathway (AID 1259369; calls by dose curve; also: nearly all actives have a fitted effect of over 45% in size; also: potency is read from the fitted curve at half-maximal effect)
Procedure, shortened: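 Inhibition of Shh signalling is measured as reduced Gli1-response-element firefly luciferase output in an NIH/3T3-derived stable reporter clone stimulated with conditioned medium for 24hr.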

[9] = qHTS assay to identify small molecule agonists of the estrogen receptor beta (ER-beta) signaling pathway - cell viability counter screen (AID 1259380); also: nearly all actives have a fitted effect of over 30% in size; also: potency is read from the fitted curve at half-maximal effect
Procedure, shortened: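 Same-well viability counter screen. Cells: ER-beta-UAS-bla HEK293T, plated 6 hr before compound, in 2% charcoal-stripped FBS. Compound exposure 16 hr, 37C; viability by CellTiter-Glo luminescence after 30 min at room temperature.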

[10] = qHTS assay to identify small molecule antagonists of the estrogen receptor beta (ER-beta) signaling pathway - cell viability counter screen (AID 1259382); also: nearly all actives have a fitted effect of over 55% in size; also: potency is read from the fitted curve at half-maximal effect
Procedure, shortened: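 Following a 6 hr plating period, HEK293T cells carrying a UAS-driven beta-lactamase reporter under ER-beta control received compounds and 1nM E2 (final). After 16 hr at 37C and 2 hr substrate loading, CellTiter-Glo luminescence indicated viability.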

[11] = qHTS assay to identify small molecule agonists or antagonists of the thyroid stimulating hormone receptor (TSHR) signaling pathway - wild type cell line counter screen (AID 1259384; calls by dose curve)
Procedure, shortened: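 Counter screen in untransfected Hek293: compounds (15-point titration, triplicate) plus phosphodiesterase inhibitor Ro20-1724 added after 18 h plating; 30 min RT. Intracellular cAMP via competitive d2/cryptate immunoassay, 1 h incubation.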

[12] = target: Thyrotropin receptor (Homo sapiens) (UniProt P16473); test: qHTS assay to identify small molecule antagonists of the thyroid stimulating hormone receptor (TSHR) signaling pathway (AID 1259385; calls by dose curve; also: nearly all actives have a fitted effect of over 20% in size; also: potency is read from the fitted curve at half-maximal effect)
Procedure, shortened: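 Antagonist mode: compound-treated TSHR-expressing HEK293 cells were stimulated with 1.5 ng/mL TSH (final) in presence of Ro20-1724 for 30 min at RT. HTRF cAMP detection after 1 h; each compound tested at 15 concentrations, triplicate.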

[13] = qHTS assay to identify small molecule HDAC inhibitors (AID 1259364); also: nearly all actives have a fitted effect of over 45% in size; also: potency is read from the fitted curve at half-maximal effect
Procedure, shortened: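 Homogeneous cell-based luminescent assay of endogenous class I/II HDAC activity; HCT-116 cells, 2 h compound exposure, 30 min HDAC-Glo development at RT.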

[14] = target: Estrogen receptor beta (Homo sapiens) (UniProt Q92731); test: qHTS assay to identify small molecule agonists of the estrogen receptor beta (ER-beta) signaling pathway (AID 1259377; active = well fitted activation curve with a large enough effect in the signal ratio in the repeat runs, not every such curve was filed as active; the % refers to the signal ratio)
Procedure, shortened: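 Screening used GripTite ER-beta-UAS-bla cells held in 2% charcoal-stripped FBS medium. After overnight (16 hr) compound incubation at 37C, beta-lactamase activity was detected with a FRET substrate by fluorescence.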

[15] = target: Estrogen receptor beta (Homo sapiens) (UniProt Q92731); test: qHTS assay to identify small molecule antagonists of the estrogen receptor beta (ER-beta) signaling pathway (AID 1259378; active = well fitted inhibition curve with a large enough effect in the signal ratio in the repeat runs, not every such curve was filed as active; the % refers to the signal ratio; also: potency is read from the fitted curve at half-maximal effect)
Procedure, shortened: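 Antagonist mode: compounds added to beta-lactamase reporter HEK293T ER-beta-UAS cells stimulated with E2 (1nM final), 16 hr at 37C. LiveBLAzer B/G FRET substrate, 2 hours room temperature, fluorescence read-out.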

[16] = qHTS assay to identify small molecule agonists of the androgen receptor (AR) signaling pathway in the presence of an antagonist - cell viability counter screen (AID 1259379); also: nearly all actives have a fitted effect of over 25% in size; also: potency is read from the fitted curve at half-maximal effect
Procedure, shortened: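 Fluorescence from CellTiter-Fluor, added after 15 hr and read 1 hr later, gave cell viability. Cells were MDA-kb2 exposed to compounds (15 concentrations) in the presence of 3.0uM nilutamide at 37C, 0% CO2.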

[17] = target: Androgen receptor (Homo sapiens) (UniProt P10275); test: qHTS assay to identify small molecule agonists of the androgen receptor (AR) signaling pathway in the presence of an antagonist (AID 1259381; calls by dose curve; also: nearly all actives have a fitted effect of over 15% in size)
Procedure, shortened: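 Cells are MDA-kb2 (human breast carcinoma, MMTV-luc, AR/GR responsive). Nilutamide is present at 3.0uM final throughout; compounds are added at 15 concentrations and incubated 16hr at 37C before ONE-Glo luminescence detection.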

[18] = target: Estrogen receptor (Homo sapiens) (UniProt P03372); test: qHTS assay to identify small molecule agonists of the estrogen receptor alpha (ER-alpha) signaling pathway in the presence of an antagonist (AID 1259383; calls by dose curve; also: top concentration of the series differs between compounds; nearly all actives have a fitted effect of over 15% in size)
Procedure, shortened: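 Cells are hormone-deprived for 5 days (charcoal-stripped FBS, no phenol red), plated for 24hr, spiked with 10.0nM ICI-182,780, then dosed at 15 concentrations. After 22hr at 37C, ONE-Glo luminescence reports ERE-luciferase activity.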

Estrogen receptor beta (Homo sapiens), sequence (Q92731 whole entry, looked up): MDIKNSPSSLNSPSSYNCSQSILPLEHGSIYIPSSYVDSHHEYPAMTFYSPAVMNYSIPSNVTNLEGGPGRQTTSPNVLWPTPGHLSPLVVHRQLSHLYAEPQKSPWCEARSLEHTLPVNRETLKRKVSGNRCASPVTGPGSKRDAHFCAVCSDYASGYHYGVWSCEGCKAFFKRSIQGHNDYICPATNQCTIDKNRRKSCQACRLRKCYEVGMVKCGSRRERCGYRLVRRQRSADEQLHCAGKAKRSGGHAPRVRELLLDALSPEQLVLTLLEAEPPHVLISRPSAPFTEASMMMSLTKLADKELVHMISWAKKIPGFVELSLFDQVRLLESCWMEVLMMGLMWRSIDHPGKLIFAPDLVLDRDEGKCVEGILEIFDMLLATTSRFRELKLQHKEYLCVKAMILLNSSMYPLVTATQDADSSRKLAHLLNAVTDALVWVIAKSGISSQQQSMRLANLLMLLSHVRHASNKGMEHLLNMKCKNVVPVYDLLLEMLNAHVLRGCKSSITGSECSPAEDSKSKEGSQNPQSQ
Thyrotropin receptor (Homo sapiens), sequence (P16473 whole entry, looked up): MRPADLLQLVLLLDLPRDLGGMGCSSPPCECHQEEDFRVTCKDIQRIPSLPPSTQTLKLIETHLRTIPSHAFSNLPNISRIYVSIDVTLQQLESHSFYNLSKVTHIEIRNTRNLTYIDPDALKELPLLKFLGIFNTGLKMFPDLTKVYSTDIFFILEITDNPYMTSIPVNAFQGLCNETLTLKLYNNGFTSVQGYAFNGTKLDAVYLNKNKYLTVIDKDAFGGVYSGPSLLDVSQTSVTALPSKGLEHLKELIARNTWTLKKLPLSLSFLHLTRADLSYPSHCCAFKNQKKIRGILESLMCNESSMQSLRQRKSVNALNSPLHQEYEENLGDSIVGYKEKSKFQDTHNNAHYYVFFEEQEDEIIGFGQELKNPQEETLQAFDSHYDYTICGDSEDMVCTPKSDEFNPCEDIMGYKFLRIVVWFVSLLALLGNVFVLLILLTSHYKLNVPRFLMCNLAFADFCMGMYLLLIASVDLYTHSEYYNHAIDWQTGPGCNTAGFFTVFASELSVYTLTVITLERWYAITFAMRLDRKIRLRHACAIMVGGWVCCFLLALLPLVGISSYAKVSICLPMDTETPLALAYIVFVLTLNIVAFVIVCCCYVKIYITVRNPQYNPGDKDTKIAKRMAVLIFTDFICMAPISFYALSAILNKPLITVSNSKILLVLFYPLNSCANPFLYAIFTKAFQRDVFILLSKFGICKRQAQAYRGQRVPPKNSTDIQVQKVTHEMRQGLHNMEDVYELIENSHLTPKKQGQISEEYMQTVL
Estrogen receptor (Homo sapiens), sequence (P03372 whole entry, looked up): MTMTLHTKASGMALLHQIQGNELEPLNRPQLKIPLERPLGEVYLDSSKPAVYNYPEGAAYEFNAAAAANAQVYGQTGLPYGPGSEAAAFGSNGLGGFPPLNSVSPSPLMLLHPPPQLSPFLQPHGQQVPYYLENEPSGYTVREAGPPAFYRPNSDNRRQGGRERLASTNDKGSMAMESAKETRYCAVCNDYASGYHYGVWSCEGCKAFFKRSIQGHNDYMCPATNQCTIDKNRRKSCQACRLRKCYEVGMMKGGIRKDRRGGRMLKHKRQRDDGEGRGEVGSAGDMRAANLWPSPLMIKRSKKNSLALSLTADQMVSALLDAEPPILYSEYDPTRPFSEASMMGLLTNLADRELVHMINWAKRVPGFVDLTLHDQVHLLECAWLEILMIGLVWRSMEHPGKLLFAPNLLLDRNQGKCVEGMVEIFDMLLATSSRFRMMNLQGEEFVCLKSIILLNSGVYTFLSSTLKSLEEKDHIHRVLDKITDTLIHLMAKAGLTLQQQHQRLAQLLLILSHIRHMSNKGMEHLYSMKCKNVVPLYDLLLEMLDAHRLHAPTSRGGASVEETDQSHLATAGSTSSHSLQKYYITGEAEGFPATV
Androgen receptor (Homo sapiens), sequence (P10275 whole entry, looked up): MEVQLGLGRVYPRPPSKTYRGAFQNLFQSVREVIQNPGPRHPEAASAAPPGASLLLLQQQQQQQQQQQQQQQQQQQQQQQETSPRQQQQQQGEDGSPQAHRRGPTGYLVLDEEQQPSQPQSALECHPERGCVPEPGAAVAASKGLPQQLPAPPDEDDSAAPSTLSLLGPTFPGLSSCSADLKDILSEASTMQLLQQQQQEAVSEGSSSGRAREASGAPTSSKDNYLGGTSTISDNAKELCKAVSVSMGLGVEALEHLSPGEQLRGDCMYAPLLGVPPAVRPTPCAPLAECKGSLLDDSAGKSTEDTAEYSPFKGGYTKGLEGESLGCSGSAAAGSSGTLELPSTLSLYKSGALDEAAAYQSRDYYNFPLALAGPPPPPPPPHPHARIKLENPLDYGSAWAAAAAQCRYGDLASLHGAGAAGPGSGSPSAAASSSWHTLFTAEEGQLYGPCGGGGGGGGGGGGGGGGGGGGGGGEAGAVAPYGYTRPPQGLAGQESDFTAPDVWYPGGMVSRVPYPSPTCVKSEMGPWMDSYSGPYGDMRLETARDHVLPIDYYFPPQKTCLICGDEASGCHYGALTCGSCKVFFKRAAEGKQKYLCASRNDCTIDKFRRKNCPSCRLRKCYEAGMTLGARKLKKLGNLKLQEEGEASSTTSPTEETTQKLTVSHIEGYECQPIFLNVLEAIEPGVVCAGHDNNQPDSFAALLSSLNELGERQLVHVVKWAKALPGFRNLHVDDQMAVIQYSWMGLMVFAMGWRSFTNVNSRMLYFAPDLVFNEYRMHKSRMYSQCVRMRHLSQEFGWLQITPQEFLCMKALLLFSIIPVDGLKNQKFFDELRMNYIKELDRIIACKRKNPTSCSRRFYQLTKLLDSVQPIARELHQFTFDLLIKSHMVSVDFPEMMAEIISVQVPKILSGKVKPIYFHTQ

Structure (SMILES) | Potency [1] | Potency [2] | Potency [3] | Potency [4] | Potency [5] | Potency [6] | Potency [7] | Potency [8] | Potency [9] | Potency [10] | outcome [11] | Potency [12] | Potency [13] | Potency [14] | Potency [15] | Potency [16] | Potency [17] | Potency [18] | PLD induction [3]
CN(C/C=C/C#CC(C)(C)C)Cc1cccc2ccccc12 | inactive | inactive | inactive | inactive | inactive | inactive | inactive | inactive | 26.6 µM (active) | 29.8 µM (active) | inactive | inactive |  |  |  |  |  |  | 
CCC1OCC(COc2ccc(Oc3ccccc3)cc2)O1 (stereo unspecified) | inactive | inactive |  | inactive |  | 61.1 µM (active) | inactive |  | inactive |  | inactive |  | 17.2 µM (active) | inactive | inactive | inactive |  |  | 
CCCCCCCCS(=O)C(C)Cc1ccc2c(c1)OCO2 (stereo unspecified) | inactive | inactive |  | inactive |  |  | inactive | 31.2 µM (active) |  | inactive | inactive |  | inactive | inactive |  |  | inactive | inactive | 
CC(C)OC(=O)c1cc2c(OCC(O)CNC(C)(C)C)cccc2[nH]1 (stereo unspecified) | inactive | inactive |  | inactive |  | inactive | inactive | 2.66 µM (active) |  |  | inactive |  | inactive | inactive | inactive |  | inactive |  | 
Oc1cccc2cc3cccc(O)c3c(O)c12 | inactive | inactive |  | inactive | inactive | inactive | inactive | inactive | inactive |  | inactive |  | inactive |  |  |  |  |  | 
O=C(OCC(COC(=O)c1ccccc1)(COC(=O)c1ccccc1)COC(=O)c1ccccc1)c1ccccc1 | inactive | inactive |  | inactive | inactive | inactive | inactive | inactive | inactive |  | inactive | inactive | inactive | inactive |  | inactive |  |  | 
CCCCCCCCn1sc(Cl)c(Cl)c1=O | inactive | 15.4 µM (active) |  | inactive |  |  | inactive |  | 12.2 µM (active) |  | inactive |  | inactive | inactive |  | 27.3 µM (active) |  | inactive | 
Cc1cc(N)c(S(=O)(=O)O)cc1Cl | inactive | inactive |  | inactive | inactive | inactive | inactive | inactive | inactive | inactive | inactive | inactive | inactive | inactive | inactive |  |  |  | 
NC(=O)C1(N2CCCCC2)CCN(CCCN2c3ccccc3CCc3ccc(Cl)cc32)CC1 | inactive | 26.6 µM (active) |  | inactive | 23.7 µM (active) | 29.8 µM (active) | inactive | 8.41 µM (active) | 13.3 µM (active) | 21.1 µM (active) | inactive | 29.8 µM (active) | inactive |  | 11.9 µM (active) | 23.7 µM (active) |  | inactive | 
O=c1c(-c2ccccc2)c1-c1ccccc1 | inactive | inactive | inactive | inactive | 13.3 µM (active) | 11.9 µM (active) | inactive | 5.96 µM (active) | inactive |  | inactive |  |  |  | 10.6 µM (active) |  |  | inactive | 
CN(C)[C@@H]1C(=O)C(C(N)=O)=C(O)[C@@]2(O)C(=O)C3=C(O)c4c(O)ccc(Cl)c4[C@@H](O)[C@H]3C[C@@H]12 | inactive | inactive | inactive | inactive |  | inactive | inactive | inactive | inactive |  | inactive | inactive | inactive | inactive |  | inactive |  |  | 
Nc1c(Cl)cc(Cl)cc1Cl | inactive | inactive |  | inactive | inactive | inactive | inactive | inactive | inactive | inactive | inactive | inactive | inactive |  |  |  |  |  | 
CC(C)c1ccc2c(c1)CC[C@H]1[C@](C)(CN)CCC[C@]21C | inactive | 48.6 µM (active) |  | inactive | 48.6 µM (active) |  | inactive | 15.4 µM (active) | 54.5 µM (active) | 61.1 µM (active) | inactive |  | inactive |  | 61.1 µM (active) | 43.3 µM (active) |  |  | 
C/C=C(\C)C(=O)OCc1ccccc1 | inactive | inactive |  | inactive | inactive | inactive | inactive | inactive | inactive | inactive | inactive | inactive | inactive | inactive | inactive | inactive |  |  | 
CC(=O)S[C@@H]1CC2=CC(=O)CC[C@]2(C)[C@H]2CC[C@@]3(C)[C@@H](CC[C@@]34CCC(=O)O4)[C@H]12 | inactive | inactive |  | inactive |  | inactive | inactive |  | 30.6 µM (active) |  | inactive |  | inactive | inactive |  | inactive |  |  | 5.04% [at 1.53 µM]
Cc1[nH]nc2c1N=C(c1ccccc1Cl)c1cc([N+](=O)[O-])ccc1N2 | 27.3 µM (active) | 27.3 µM (active) |  | inactive | 13.7 µM (active) | 8.63 µM (active) | inactive | 1.72 µM (active) | 27.3 µM (active) |  | inactive |  | inactive |  |  | 30.6 µM (active) |  |  | 
CO[Si](CCCNc1ccccc1)(OC)OC | inactive | inactive |  | inactive | inactive | inactive | inactive | inactive | inactive | inactive | inactive | inactive | inactive |  |  | inactive |  |  | 
